EBV LMP1 NFkB: EBV LMP1-driven NF-kappaB luciferase reporter inhibitors, primary screen, cell-based, luminescence, single point; LMP1-induced NF-kappaB luciferase reporter cells; inhibition, % at 12.5 µM; 0.69% of 350,000 active; in the data active = inhibition above about 41%; inconclusive = no clear call, values can overlap the other calls;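 also: 0% = neutral control wells and 100% = reference inhibitor control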
EWS-Fli block: EWS/Fli-driven NR0B1 reporter inhibitors, primary screen, A673 cells, NR0B1 luciferase, luminescence, MLPCN library. viability-normalised. inhibition, % at 12.6 µM. 0.67% of 350,000 active. AID 651661, 2012;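 active = mean inhibition of at least 50% after viability correction, with every replicate also passing that limit; inconclusive = mean reaches 50% but only one of two replicates passes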;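 also: firefly luciferase signal divided by Alamar Blue viability fluorescence both relative to DMSO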
LGR2 inh: inhibitors of bursicon-induced LGR2 CRE-luciferase signal, primary screen, cell-based, HEK293, CRE-luciferase reporter, bursicon stimulation. 0.35% of 380,000 active. inhibition, % at 9.99 µM. AID 720647, 2013. Drosophila bursicon receptor LGR2 (rickets). bursicon-stimulated, 4 h;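 active = drop in luminescence signal, shown as inhibition above about 50% in the replicate tests, limit read from the data, passing the limit was not always enough; inconclusive = probably only some replicates passing the limit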;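 also: agonist challenge used bursicon conditioned medium at about half maximal strength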
TWEAK Fn14 block: inhibitors of TWEAK-Fn14 signaling, primary screen, luciferase reporter cells, uHTS; 2% of 360,000 active; inhibition, % at 10 µM; TWEAK-stimulated Fn14 reporter cells, luciferase luminescence, 8 h; in the data active = inhibition above about 50%
TROY signal inh: inhibitors of TROY-driven NF-kB signaling, primary screen, Q293 LMP1-TROYcd cells, NF-kB luciferase, uHTS. Q293 LMP1-TROYcd NF-kB luciferase reporter, 4 h. inhibition, % at 10 µM. 0.98% of 360,000 active;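 active = compounds whose plate-normalised and pattern-corrected inhibition of the luciferase reporter signal at the single screening dose is 50% or more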
* = called active by the depositor; ? = inconclusive; . = not tested or not shown. Hits are enriched below; roughly 2.5% of the tested compounds scored in any of these assays.

SMILES	EBV LMP1 NFkB	EWS-Fli block	LGR2 inh	TWEAK Fn14 block	TROY signal inh
COc1ccc(C(=O)n2cnc3ccccc32)cc1	9	12	20	78*	-5
COc1ccc(OCc2cccc(C(=O)O)c2)cc1	86*	.	.	53*	-38
Cc1ccc2occ(/C=N/NC(=O)c3ccccc3Br)c(=O)c2c1	0	-3	14	71*	40
Cc1ccnc(NC(c2ccccc2)c2ccc3cccnc3c2O)c1 (stereo not given)	14	22	9	-22	-6
COc1ccc(/C=C/C(=O)N(C)C2CCCCC2)cc1Br	-38	-38	-18	-40	-31
C[C@@H]1CCCCO[C@H](CN(C)C(=O)NC2CCCCC2)[C@H](C)CN([C@H](C)CO)C(=O)c2cc(NS(=O)(=O)c3ccccc3)ccc2O1	.	12	-7	.	.
C[C@@H]1CCCCO[C@@H](CN(C)C(=O)CCC(F)(F)F)[C@@H](C)CN([C@H](C)CO)C(=O)c2cc(NC(=O)c3ccncc3)ccc2O1	.	-19	22	.	.
O=C(CN1C(=O)c2ccccc2S1(=O)=O)c1ccc(Cl)cc1Cl	79*	.	103*	105*	87*
COC(=O)c1ccc(COc2cccn3c(N(C)C(=O)CCC4CCCC4)c(C)nc23)cc1	.	2	1	52*	45
COc1ccc(CNC(=O)Nc2nnc([C@@H]3C[C@H](O)[C@@H](CO)O3)s2)cc1	.	-13	14	63*	6
O=C(C[C@@H]1C[C@@H]2c3cc(NS(=O)(=O)c4ccc(F)cc4)ccc3O[C@@H]2[C@H](CO)O1)NCc1ccc(Oc2ccccc2)cc1	.	25	7	29	31
CC(C)CC#Cc1ccc([C@H]2[C@H](CO)N3C(=O)CN(C(=O)c4ccccn4)C[C@@H]23)cc1	.	4	9	.	.
COc1ccc(CC2(CO)CCN(S(=O)(=O)c3cccc4cccnc34)CC2)cc1	8	0	-4	56*	14
C=C(NC(=O)C(=C)NC(=O)c1csc(C2=NC3c4csc(n4)C4NC(=O)c5csc(n5)C(C(C)(O)C(C)O)NC(=O)C5CSC(=N5)/C(=C/C)NC(=O)C(C(C)O)NC(=O)c5csc(n5)C3(CC2)NC(=O)C(C)NC(=O)C(=C)NC(=O)C(=C)NC(=O)C(C(C)C)NC2C=Cc3c(C(C)O)cc(nc3C2O)C(=O)OC4C)n1)C(N)=O (stereo not given)	65*	74*	-7	6	-9
C=CCn1c(SCC(=O)c2ccc(CNC(C)=O)o2)nc2ccccc2c1=O	82*	.	-1	9	1
CNS(=O)(=O)c1cccc(C(=O)OCC(=O)NCCCc2ccccc2)c1	-2	-2	26	2	0
CN1CCN(CCCNC(=O)c2ccc3c(c2)N(Cc2ccc(F)cc2)CCS3)CC1	67*	-1	9	15	0
COC(=O)c1ccc(-c2nc(-c3cccs3)no2)cc1	24	58*	84*	92*	64*
CC(=O)Nc1cccc(NC(=O)/C=C/c2ccc(S(=O)(=O)N3CCOCC3)cc2)c1	-8	0	3	12	1
COc1cccc(/C=C/C(=O)NCCc2ccc3c(c2)OCCO3)c1	5	57*	.	-15	2
CN(C)c1ncc(C2=C(Cl)C(=O)C(N3CCCC3)=C(Cl)C2=O)s1	26	.	.	14	-2
CCc1ccc(/C=N/NC(=O)c2ccccn2)cc1	49*	11	71*	86*	42
O=C(CSCC(=O)Nc1ccccc1)N/N=C/c1c(O)ccc2ccccc12	51*	.	24	12	6
O=C(CN1CCOCC1)NCC[C@@H]1CC[C@@H](NC(=O)Nc2ccc(Cl)cc2)[C@H](CO)O1	.	-9	-9	.	.
CCCCCCCCCn1c2c(c(=N)c3c1CCC3)CCCC2	29	.	.	57*	51*
SMILES	EBV LMP1 NFkB	EWS-Fli block	LGR2 inh	TWEAK Fn14 block	TROY signal inh
O=C(Cc1cccnc1)N1CC[C@@H]2[C@@H](CO)Nc3ccc(C#Cc4ccccc4F)cc3[C@@H]21	.	.	-1	.	.
Cc1cc(C(=O)Cn2nnc3ccccc3c2=O)c(C)n1Cc1cccs1	-31	.	.	-9	-9
C=CCn1c(SCC(=O)NC2CC2)nc2ccccc2c1=O	1	-3	2	7	-21
COC(=O)/C(=C\Nc1ccc(Cl)cc1Cl)NC(=O)c1ccc(OC)cc1	-6	53*	9	13	-3
CSc1nc(N)nc(SCC(=O)C23CC4CC(CC(C4)C2)C3)c1C#N	69*	.	-1	93*	54*
CN(C)CC(=O)N[C@@H]1CC[C@H](CC(=O)O)O[C@@H]1CO	.	0	-1	.	.
COc1cc(OC)cc(C(=O)N2CCC(N3CCN(c4ccccc4OC)CC3)CC2)c1	-21	6	2	53*	52*
C/C=C/c1ccc([C@@H]2[C@@H](CO)N3C(=O)CN(Cc4ccccc4)C[C@H]23)cc1	.	17	3	.	.
CC(=O)c1c(C)oc2ccc(NS(=O)(=O)c3ccc(F)cc3C)cc12	10	24	-1	56*	33
O=C(NN=Cc1c(O)ccc2ccccc12)c1ccncc1	62*	23	.	-19	4
C[C@@H]1CN([C@@H](C)CO)C(=O)c2cccc(NC(=O)c3cnccn3)c2O[C@@H]1CN(C)S(=O)(=O)c1cccs1	.	-1	18	.	.
O=C(Nc1cccc(S(=O)(=O)Nc2ccccc2Cl)c1)c1ccc(Cl)nc1	23	3	9	63*	28
CCC1CSC(Nc2ccc(C(=O)/C=C/c3ccc(OC)c(OC)c3)cc2)=N1 (stereo not given)	20	.	42	74*	47
O=C(COc1ccccc1)Nc1nccs1	13	-50	-17	18	-10
Nc1ncnc(N2CCc3ccccc32)c1[N+](=O)[O-]	65*	-14	15	84*	61*
CCc1noc(C)c1C(=O)N(C)CC(=O)Nc1cccc(OC)c1	68*	-3	-6	-2	6
COc1ccc(C(=O)Nc2ccccc2C(=O)N/N=C/c2cccc3ccccc23)cc1	33	.	.	78*	50
C[C@H](CO)N1C[C@H](C)[C@H](CN(C)Cc2ccc3c(c2)OCO3)OCCCC[C@H](C)Oc2ccc(NC(=O)Cc3ccccc3)cc2C1=O	.	2	-13	.	.
Cc1ccc(NC(=O)/C=C/c2ccc([N+](=O)[O-])s2)cc1	-170	.	-95	50*	16
O=C(NCCCSc1ccccc1)c1cc(Cl)ccc1O	-3	.	3	55*	37
COCC(=O)N(C)c1nnc(-c2ccccn2)s1	50*	.	.	0	-36
CC(C)n1cnc2cc(NCc3ccccn3)ccc21	7	-66	.	33	52*
COC(=O)C(NC(=O)c1ccccc1)c1ccccc1 (stereo not given)	0	.	.	-12	-12
CC(=O)c1ccc(NC(=O)COC(=O)c2c3c(nc4ccccc24)/C(=C\c2cccs2)CCC3)cc1	-4	-8	22	57*	16
O=[N+]([O-])c1cccc(NC(=S)NCc2ccncc2)c1	7	-12	-14	-5	-25
CO[C@H]1CN(C)C(=O)c2ccc(NC(=O)Nc3ccc4c(c3)OCO4)cc2OC[C@H](C)NC[C@@H]1C	.	.	-19	.	.
Cc1ccc(S(=O)(=O)N(C)C[C@@H]2Oc3c(NC(=O)c4cnccn4)cccc3C(=O)N([C@H](C)CO)C[C@H]2C)cc1	.	9	-2	.	.
